Data from PubChem BioAssay AID743395 (Broad Institute, 2014).
The campaign covered roughly 1,200 compounds. About 480 (40%) were called active. So high a share suggests a set chosen from earlier hits. These entries were drawn from the full list. Results with a measured potency or affinity are listed apart. A number with no mark means an inactive call. How the calls were made is not given here.

test: HepG2 cell cytotoxicity, dose response, cytotoxicity control, CellTiter-Glo luminescence, cherry-pick, set 2 (AID 743395); conditions: HepG2 viability, CellTiter-Glo ATP luminescence, 72 h; series mostly up to 26 µM; activity change, negative = cytotoxicity: at the top concentration;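 further: 0% = neutral control wells and -100% = positive control wells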

Structure (SMILES)	activity change, negative = cytotoxicity
O=C(N/N=C/c1cccs1)c1cccc(NC(=O)c2ccccc2Cl)c1	-0.464%
O=C(c1ccc(S(=O)(=O)NCC2CCCO2)cc1)N1CCN(c2cccc(Cl)c2)CC1 (stereo not drawn)	-9.2%
O=C(CSc1nc2nn(-c3ccccc3)c(=O)c-2c2n1CCCCC2)Nc1ccc(OC(F)F)cc1	-13.5%
COc1cc(OC)c2c(-c3cccc(-c4ccc(OC)c(F)c4)c3)cc(=O)oc2c1	-19.6%
COc1ccc(-c2c(C)cc3oc(=O)cc(-c4ccccc4)c3c2C)cc1OC	-4.38%
Cc1ccc(-c2cccc(-c3cc(=O)oc4ccc(C(C)(C)C)cc34)c2)cc1	-10.4%
COc1cc(OC)c2c(-c3cccc(-c4ccc(OC)c(OC)c4)c3)cc(=O)oc2c1	15.8%
CN1C(=O)c2cccc3c(N)ccc(c23)C1=O	-20.1%
CC1Cc2nc(SCC(=O)N3CCOCC3)n(-c3ccccc3)c(=O)c2S1 (stereo not drawn)	-24%
COc1cc(/C=C(\CC(=O)O)c2nc3ccccc3s2)ccc1OCC(=O)Nc1ccccc1F	-10.9%
CC(C)(C)c1ccccc1NC(=O)CN1C(=O)NC2(CCCCCC2)C1=O	-9.96%
CC(=O)Nc1ccc(-c2csc(NC(=O)CN3C(=O)NC4(CCCC4)C3=O)n2)cc1	1.18%
O=C(NC1CCN(Cc2ccccc2)CC1)c1cc(S(=O)(=O)N2CCOCC2)ccc1Cl	-4.42%
Cn1c(CC(=O)NN)c(Sc2ccccc2)c2ccccc21	0.473%
CCCOc1cc(N(CC)CC)ccc1/C=C(/C#N)c1nc2ccc(C)cc2[nH]1	-7.43%
COc1cc(/C=C(\C#N)C(=O)c2c[nH]c3ccccc23)cc(OC)c1O	12.3%
O=C(Nc1ccn(CCCNC2CCN(Cc3ccccc3)CC2)c(=O)n1)OCc1ccccc1	-10.9%
Clc1ccc(N(CC2CO2)CC2CO2)cc1 (stereo not drawn)	-9.93%
CC1=C(C(=O)N(C)C)CC(CC(=O)NCc2cccc3ccccc23)C(=O)N1CCCN1CCCC1=O (stereo not drawn)	-1.91%
Cc1cccc(NC(=O)CN2CCN(C(=O)CN3C(=O)NC4(CC(C)CC(C)(C)C4)C3=O)CC2)c1C (stereo not drawn)	-20.4%
COc1ccc(S(=O)(=O)N2CC[C@@H]3[C@@H](CO)N(C)c4ccc(-c5ccc(F)cc5)cc4[C@@H]32)cc1	10.9%
COc1ccc2c(c1)C(O)C(CO)C(C(=O)O)C2 (stereo not drawn)	-0.564%
CCOc1ccc2c(c1)C(C)=CC(C)(C)N2S(=O)(=O)c1ccc(F)cc1	-15.7%
O=C(Cc1ccccn1)NCC[C@H]1CC[C@H](NC(=O)Nc2ccc(C(F)(F)F)cc2)[C@H](CO)O1	4.87%
Fc1ccc2nc(C3CCN(Cc4nc(CC5CC5)no4)CC3)[nH]c2c1	-1.48%

Structure (SMILES)	activity change, negative = cytotoxicity
N#C/C(=C(/O)c1ccc(Br)s1)c1nc2ccccc2[nH]1	-19.7%
Cc1cc2oc(C(=O)NCCc3ccc(S(N)(=O)=O)cc3)c(C)c2cc1C	-9.06%
CCOC(=O)N1CCN(S(=O)(=O)c2ccc3c(c2)C(C)C(=O)N3)CC1 (stereo not drawn)	-13%
COc1ccccc1C1CC(=O)Nc2cc3c(cc21)OCCO3 (stereo not drawn)	5.01%
CCOc1ccccc1NC(=O)CC1SC(=N)N(c2ccccc2)C1=O (stereo not drawn)	-1.66%
O=S1(=O)c2ccc(Br)cc2N2CCC[C@H]2CN1Cc1ccccc1	-13.4%
O=C(CC1Sc2ccccc2NC1=O)NNc1cccc(Cl)c1Cl (stereo not drawn)	-13.7%
CC(=O)OC1CCC2(C)C(=CCC3C2CCC2(C)C3CC3ON=C(C)C32)C1 (stereo not drawn)	-4.59%
Cc1ccc(S(=O)(=O)N2C[C@H]3[C@H]4C(=O)N(C)C(=O)[C@H]4CC(=O)[C@H]3[C@@H]2c2ccccc2F)cc1	11.8%
CCCNC(=O)N1C[C@@H]2[C@H](c3ccccc31)[C@H](CO)N2Cc1ccc(OC)cc1	-1.83%
NS(=O)(=O)c1cc(Cl)c(Cl)c(S(N)(=O)=O)c1	-6.58%
COc1ccc(CC(=O)NC(c2ccccc2)c2ccc(C)cc2)c(OC)c1 (stereo not drawn)	15.1%
CC(C)NC(=O)NC(=O)COC(=O)c1ccc(S(=O)(=O)Nc2ccccc2)cc1	-0.043%
Cc1cc(-c2ccccc2)nc(N(C)NC(=O)C2CC2)c1S(C)(=O)=O	-8.74%
CCc1cccc(NC(=O)COC(=O)c2cc([N+](=O)[O-])ccc2N2CCOCC2)c1	-15.3%
O=C(COC(=O)c1cc([N+](=O)[O-])ccc1N1CCOCC1)Nc1c(Cl)cccc1Cl	-4.02%
COc1ccc(C(=O)c2cc([N+](=O)[O-])ccc2N2CCN(C)CC2)cc1	-26.3%
C[C@@H]1CN([C@H](C)CO)S(=O)(=O)c2ccc(/C=C/c3ccccc3)cc2O[C@H]1CN(C)C(=O)NC1CCCCC1	-16.1%
COc1cccc(/C=N/NC(=O)C(=O)N/N=C/c2cccc(OC)c2O)c1O	10.6% [at 8 µM]
C#CCN(C)CCCOc1ccc(Cl)cc1Cl	-3.84%
CC(C)Nc1nc(Nc2ccc(C#N)cc2)c2sccc2n1	-26.4%
CCCCNc1cc(C(=O)O)cc(S(N)(=O)=O)c1Oc1ccccc1	1.62%
CC[N+]1(CC)CC2=Cc3ccccc3CC2C1 (stereo not drawn)	-11.6%
Cc1ccc2c(CN3CCN(S(=O)(=O)c4ccc(Cl)cc4)CC3)cc(=O)oc2c1C	-1.82%
C#Cc1ccc(NC(=O)C2(C)CCN2C(=O)c2cc(C)n(C)n2)cc1 (stereo not drawn)	-2.6%

Structure (SMILES)	activity change, negative = cytotoxicity
CCN1C(=O)c2cccc3c(N)ccc(c23)C1=O	-13.8%
Cn1c(NCc2ccccc2F)nc2cc(-c3ccsc3)sc2c1=O	-4%
Cc1cc2oc(=O)cc(-c3ccccc3)c2c(C)c1-c1ccc(O)cc1	-5.01%
Nc1ccc(-c2c3ccc(=O)cc-3oc3cc(O)ccc23)cc1C(=O)O	-5.54%
COC(=O)CNc1cc(S(=O)(=O)N2CCCCC2)ccc1Oc1ccc(C(=O)OC)cc1	11.2%
COc1ccccc1CNC(=O)Cn1cnnn1	-10.7%
COc1ccc(NC(=O)C(CC(=O)O)Cc2ccc(Cl)cc2)cc1 (stereo not drawn)	12.9%
Cc1ccc(OCC(=O)Nc2ccc3c(c2)ncn3C)cc1	-12.2%
COc1ccccc1/C=C/C=N/NC(=O)CCn1cnc2ccccc21	-31.2%
C#Cc1ccc(C(=O)Nc2ccc(N3CCC(C)CC3)c(C(N)=O)c2)cc1	-15.7%
C[C@H]1CN([C@@H](C)CO)S(=O)(=O)c2ccc(C#Cc3ccccc3F)cc2O[C@H]1CN(C)C(=O)c1ccc2c(c1)OCO2	25.8%
COc1cc(/C=N/NC(=O)c2cc(-c3c(C)nn(-c4ccccc4)c3C)n[nH]2)ccc1O	2.51%
COc1ccc(/C=N/NC(=O)c2cccnc2)cc1CSc1ccccn1	-16.4%
CC#CCOCC1CNC(=O)O1 (stereo not drawn)	-6.75%
CCCN1[C@H](C(=O)N2CCOCC2)[C@@H](CO)[C@@H]2Cn3c(ccc(/C=C/c4ccccc4)c3=O)[C@@H]21	1.53%
O=C(COC(=O)C1CCC1)Nc1cc(S(=O)(=O)N2CCOCC2)ccc1Cl	9.46%
CCOc1ccc(S(=O)(=O)N2CCOCC2)cc1NC(=O)CSCC(=O)Nc1ccc(OC)cc1	-6.38%
COC(=O)[C@H](CCSC)NC(=O)Cn1cc(C)c(=O)[nH]c1=O	-3.37%
COCOc1cccc(CN2CCC2(C)C(=O)Nc2ccc(C)c(O)c2)c1 (stereo not drawn)	-20.5%
CCN(C(=O)CSc1nnc(C)n1-c1ccc(C)cc1)c1c(N)n(Cc2ccccc2)c(=O)[nH]c1=O	-6.86%
COc1ccc(S(=O)(=O)Nc2ccc3c(c2)C(=O)N([C@@H](C)CO)C[C@H](C)[C@H](CN(C)Cc2ccc(Cl)c(Cl)c2)OCCCC[C@@H](C)O3)cc1	7.33%
Cc1ccc(S(=O)(=O)Nc2ccc3c(c2)C(=O)N([C@@H](C)CO)C[C@H](C)[C@H](CN(C)S(=O)(=O)c2ccc(Cl)cc2)OCCCC[C@@H](C)O3)cc1	7.44%
COc1ccc(NC(=O)N(C)C[C@H]2Oc3c(cccc3N(C)C)C(=O)N([C@H](C)CO)C[C@H]2C)cc1	-8.08%
Cc1ccc(N2CC(C(=O)N(C)CC(=O)Nc3ccc(Cl)c(C(F)(F)F)c3)CC2=O)cc1 (stereo not drawn)	11%
COc1ccc(OCC(=O)NNC(=O)CCc2ccccc2)cc1	17.5%

Structure (SMILES)	activity change, negative = cytotoxicity
Cn1nc(C(=O)NNC(=O)CCOc2ccc(C(C)(C)C)cc2)c2ccccc2c1=O	-16.7%
O=c1cc(-c2ccccc2)[nH]c2ccc(F)cc12	-11.9%
O=C(Nc1ccc(F)cc1)Nc1ccc(N2CCOCC2)c2nonc12	-14.1%
COC(=O)c1ccc(C(=O)NC2CCCc3c2cnn3-c2ccc(C)c(C)c2)cc1 (stereo not drawn)	-8.84%
O=C(N/N=C/c1ccccc1OC(F)F)c1cc(-c2ccncc2)nc2ccccc12	-20.7%
O=C(CN1CCN(S(=O)(=O)c2ccc(F)c(Cl)c2)CC1)N1CCc2ccccc2C1	-20.4%
Cc1ccc(C)c(NC(=O)CSc2nc3c(c(=O)n2C)SC(C)C3)c1 (stereo not drawn)	-11.9%
Cc1ccc(NC(=O)c2c(C)noc2C)cc1S(=O)(=O)N1CCOCC1	-6.83%
COC(=O)c1c(-c2ccc(C)cc2)csc1NC(=O)c1c(-c2ccccc2)noc1C	-3.85%
O=C(CSc1nc2ccccc2n1-c1ccccc1)Nc1ncc(Cl)cc1Cl	-9.54%
O=C(COc1ccc(F)cc1Cl)Nc1cccc(S(=O)(=O)N2CCCCCC2)c1	1.09%
O=S1(=O)CCN(C(CO)c2ccccc2)CC1 (stereo not drawn)	-12.1%
COc1ccc(/C=C2\SC(=O)N(CCNC(=O)C3=COCCO3)C2=O)cc1	-18%
CC1(c2ccc3ccccc3c2)CCC(=O)O1 (stereo not drawn)	-3.36%
COc1ccc(S(=O)(=O)N2CCN(CCOc3ccccc3Cl)CC2)cc1OC	-28.1%
COc1cc(/C=C2\SC(=S)N(NC(=O)c3ccncc3)C2=O)ccc1O	-8.91%
CCCCN1C(=O)/C(=C/C=C2\Oc3ccccc3N2CC)SC1=S	-19.4%
O=C(CCNS(=O)(=O)c1cccc(C(F)(F)F)c1)NC1CC1	2.26%
Clc1ccc(CSc2nncn2-c2ccc3c(c2)OCCO3)cc1	-6.14%
O=C(c1cccnc1)N1CC[C@@H]2[C@H](CO)Nc3ccc(C4=CCCCC4)cc3[C@@H]21	-8.51%
O=S(=O)(c1ccc(F)cc1)N1CC[C@@H]2[C@@H](CO)Nc3ccc(-c4ccc(F)cc4)cc3[C@@H]21	-28.2%
COc1ccc(S(=O)(=O)N2CC[C@@H]3[C@@H](CO)Nc4ccc(-c5ccc(C#N)cc5)cc4[C@@H]32)cc1	-18.6%
COc1ccc(S(=O)(=O)N2CC[C@@H]3[C@@H](CO)Nc4ccc(C5=CCCCC5)cc4[C@@H]32)cc1	-2.3%
